Source: PubChem (Columbia University Molecular Screening Center)
Sampled rows, rich in hits. Any-hit rate of the full collection: about 1.1%.
sEH activator: soluble epoxide hydrolase activators, primary screen, biochemical, human sEH. 91,000 compounds, 0.04% hits. purified human sEH enzymatic activity, activator screen. Bifunctional epoxide hydrolase 2 (Homo sapiens), P34913. activation, % at 2 µM; in the data active = activation above about 37%
Target sequence (P34913 whole entry, looked up): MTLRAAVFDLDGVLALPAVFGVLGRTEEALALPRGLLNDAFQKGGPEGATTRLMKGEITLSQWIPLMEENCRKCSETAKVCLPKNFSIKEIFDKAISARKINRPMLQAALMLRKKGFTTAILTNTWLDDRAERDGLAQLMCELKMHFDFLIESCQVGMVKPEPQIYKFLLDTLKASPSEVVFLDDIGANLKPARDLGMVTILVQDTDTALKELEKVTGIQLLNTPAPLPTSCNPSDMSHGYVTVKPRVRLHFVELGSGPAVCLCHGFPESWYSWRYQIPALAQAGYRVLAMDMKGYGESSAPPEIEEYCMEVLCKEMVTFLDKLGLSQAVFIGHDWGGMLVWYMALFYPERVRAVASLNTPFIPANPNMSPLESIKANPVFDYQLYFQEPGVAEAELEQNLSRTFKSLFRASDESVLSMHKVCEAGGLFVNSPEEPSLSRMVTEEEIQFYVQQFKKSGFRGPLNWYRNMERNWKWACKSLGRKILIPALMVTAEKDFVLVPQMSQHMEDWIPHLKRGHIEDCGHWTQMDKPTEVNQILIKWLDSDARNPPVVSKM
sEH inhibitor: soluble epoxide hydrolase inhibitors, primary screen, biochemical, human sEH; recombinant human sEH enzymatic activity assay; AID 707, 2007; 91,000 compounds, 0.34% hits; inhibition, % at 2 µM; in the data active = inhibition above about 80%
IL1B cytotox: cytotoxicity in IL-1B stimulated HUVEC, primary screen, cytotoxicity control for IL-1B NFkB translocation project, imaging, Hoechst nuclear count, IL-1B stimulus; HUVEC cell count loss; AID 845, 2007; cell count reduction, % at 2 µM; 94,000 compounds, 0.41% hits;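 active = cell count reduction more than 3 SD above the screen-wide mean, cut at about 70% in these data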;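 note: normalized per plate to untreated control cells as the no-loss baseline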
IL1B NFkB inh: inhibitors of IL-1B driven NFkB p65 nuclear import, primary screen, imaging, HUVEC, IL-1B stimulus, high-content imaging; 94,000 compounds, 0.43% hits; HUVEC IL-1B NFkB p65 nuclear translocation imaging; inhibition, % at 2 µM;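 active = inhibition above about 30% together with a positive call from visual inspection of the well image, limit read from the data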;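 note: nuclear over cytoplasmic p65 intensity ratio measured by imaging; 0% = IL-1B stimulated DMSO wells and 100% = unstimulated DMSO wells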
IL1B NFkB pot: enhancers of NFkB p65 translocation in HUVEC – imaging, IL-1B stimulus, high-content imaging, primary screen; activation, % at 2 µM; HUVEC IL-1B NFkB p65 nuclear translocation imaging; 94,000 compounds, 0.3% hits;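 active = activation above 40%, about the mean plus 3 SD, also judged a hit on visual image review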;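 note: percent activation is computed from the nuclear over cytoplasmic p65 intensity ratio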
The depositor's hits bear a star; . = not tested or not shown.

SMILES	sEH activator	sEH inhibitor	IL1B cytotox	IL1B NFkB inh	IL1B NFkB pot
COC(=O)CSc1nnc(-c2ccc(S(=O)(=O)NCc3cccs3)cc2)o1	-0.8	1.1	-19.7	-44.6	44.6*
COc1ccc(/C=N/NC(=O)c2csc(-n3nc(C)cc3C(F)(F)F)n2)cc1	-1.8	-0.2	6.2	10.6	-10.6
COC(=O)c1ccc2c(c1)C(C)(C)C(/C=C/c1ccc(OC)c(OC)c1OC)=[N+]2C	6.9	-3.3	-2.2	36.6*	-36.6
C=C(C)c1cccc(C(C)(C)NC(=O)N(Cc2ccccc2)Cc2ccco2)c1	-8.2	10.7	3.8	6.0	-6.0
c1ccc(Cn2cnc3ccccc32)cc1	-2.0	0.2	94.8*	3.3	-3.3
CCN(CC)S(=O)(=O)c1cc(F)ccc1OC	18.7	-12.7	77.2*	6.5	-6.5
Cc1cc(C)n2c(SCc3ccc(Cl)cc3Cl)nnc2n1	6.2	-6.6	-16.6	6.3	-6.3
Cc1noc(C)c1C(=O)OCC(=O)NCCC1=CCCCC1	-8.2	9.7	-1.7	-113.5	113.5*
CCOc1cc(C(=O)N(C)c2ccccc2)cc(OCC)c1OCC	3.5	-2.1	-30.7	-8.7	8.7
Cn1c(C(=O)N2CCCC(C(=O)NCCCSC3CCCCC3)C2)cc2sccc21 (centres undefined)	-92.0	92.1*	-7.7	-24.6	24.6
Cc1cc(C)n2c(SCc3ccccc3Cl)nnc2n1	-6.8	7.1	27.0	30.9*	-30.9
CCCC(=O)Nc1nc2ccc(OCC)cc2s1	8.6	-8.9	20.6	-6.3	6.3
CC(C)(C)c1ccc(CN2C3=NCCCN3c3ccccc32)cc1	11.8	-8.6	75.4*	21.3	-21.3
O=C(O/N=C1/CCCc2occc21)c1ccccc1	17.3	-20.2	72.1*	1.0	-1.0
Cc1c(NC(=O)c2cccc(F)c2)c(=O)n(-c2ccccc2)n1C	-3.6	6.4	76.6*	-2.1	2.1
Cc1cc(Cl)c(S(=O)(=O)N2CCSCC2)cc1OCC(N)=O	9.6	-9.7	74.9*	-0.6	0.6
Cc1ccc(C(=O)O/N=C2\CCCc3ccccc32)cc1	8.9	-6.7	7.5	-1.3	1.3
OC1C[N+]2(CCCCC2)C1	9.5	-14.3	92.1*	-16.9	16.9
O=C(/C=C/c1cccc([N+](=O)[O-])c1)NCCN1CCOCC1	11.6	-13.9	7.3	0.8	-0.8
CCN(CC)S(=O)(=O)c1cc(C(=O)Oc2ccccc2OC)ccc1OC	7.9	-8.3	-4.6	-4.3	4.3
CCC(C)NC(=O)Nc1ccc2c(c1)N(C)C(=O)c1ccccc1S2 (centres undefined)	-88.0	87.8*	-2.2	11.4	-11.4
COCc1cc(C)n(CC(=O)Nc2ccccc2OC)c(=O)c1C#N	-7.1	4.1	4.2	-7.6	7.6
CCc1c(C(=O)N2CCOCC2)csc1C	8.2	-6.8	91.2*	97.8*	-97.8
CCCn1nc2cc(C(=O)N(CC)c3ccc(OC)cc3)ccc2c1OCC	-12.2	14.9	2.9	-0.3	0.3
CN(CCc1ccccn1)C(=O)CN(C)S(=O)(=O)c1ccc2c(c1)c(=O)n(C)c(=O)n2C	5.7	-3.6	3.3	-41.3	41.3*
SMILES	sEH activator	sEH inhibitor	IL1B cytotox	IL1B NFkB inh	IL1B NFkB pot
CCNc1c2c(nc3ccccc13)CC(C)(C)CC2=O	13.3	-10.4	79.0*	97.1*	-97.1
CCn1c(C(=O)N2CCCC(C(=O)NCCc3ccc(C)cc3)C2)cc2sccc21 (centres undefined)	-70.5	70.9	-5.6	-21.6	21.6
Cc1ccc(-c2cc(N)n(-c3ccccc3)n2)cc1	.	.	-18.1	66.6*	-66.6
Cc1c(C)c2ccc(Oc3ccc([N+](=O)[O-])cc3C(F)(F)F)c(C)c2oc1=O	.	.	-18.0	-67.3	67.3*
CC1CCCN(S(=O)(=O)c2ccc(C(=O)Nc3nnc(-c4ccccc4Cl)o3)cc2)C1 (centres undefined)	-82.5	82.5*	1.4	-2.1	2.1
Cc1c(NS(=O)(=O)c2cccc(C(=O)NCc3ccncc3)c2)c(=O)n(-c2ccccc2)n1C	22.6	-18.8	8.0	-42.1	42.1*
CCOC(=O)/C=C/S(=O)(=O)c1ccc(NC(C)=O)cc1	4.9	-3.4	-8.4	32.7*	-32.7
Cc1nn(Cc2ccccc2Cl)c(C)c1NC(=O)NC12CC3CC(CC(C3)C1)C2	-91.2	91.0*	-3.2	17.9	-17.9
O=C(O)CCC(=O)Nc1ccc(C(=O)N2CCCCC2)cc1	-2.2	1.9	87.6*	-0.7	0.7
O=C(OCn1nnc2ccccc2c1=O)c1cn(-c2ccccc2)nc1-c1cccnc1	1.7	-2.9	-6.6	-97.6	97.6*
O=C(c1ccc(F)cc1)C1CCN(C(=O)NC2CCCCC2)CC1	-23.5	23.3	25.6	-10.0	10.0
Nn1c(SCC(=O)NCCC2=CCCCC2)nnc1C(F)(F)F	1.3	-0.5	-10.1	0.4	-0.4
CCCC(=O)N1CCN(c2ccc(NC(=S)NC(=O)CC)cc2)CC1	-3.2	5.1	-4.1	-22.6	9.7
O=C(COc1ccc(Cl)cc1Cl)NCc1ccco1	2.2	-2.6	-37.5	-0.4	0.4
O=C(NCC1CCCO1)c1ccc(S(=O)(=O)N2CCC(c3nc4ccc(Cl)cc4[nH]3)CC2)cc1 (centres undefined)	-81.0	80.9*	-29.7	-39.7	39.7
Cc1ccc(-n2ncc3c(=O)n(CC#N)cnc32)cc1	-16.4	15.3	0.0	-9.8	9.8
Cc1ccc(CN2C3=NCCCN3c3ccccc32)cc1	-4.1	2.4	-1.3	-23.7	23.7
O=C(c1ccc(COc2ccccc2Br)cc1)N1CCCCC1	2.5	-4.3	-0.3	-54.3	54.3*
CCN(CC)S(=O)(=O)c1cccc(C(=O)OCc2cc(=O)n3nc(C)sc3n2)c1	.	.	7.0	22.9	-22.9
Cc1ccc(NCN2C(=O)C3CC=CCC3C2=O)cc1 (centres undefined)	-10.9	13.0	-37.9	-12.1	12.1
O=C(COc1ccccc1Cl)NCc1ccco1	2.8	0.2	80.4*	98.7*	-98.7
COC(=O)c1ccc2nc(C)c(C)nc2c1	-9.8	7.6	3.8	-1.5	1.5
CCc1noc(C)c1C(=O)Nc1sc(C(=O)N(C)C)c(C)c1C(=O)OC	0.6	0.5	28.6	-6.0	6.0
Cn1nc(-c2ccc(C(=O)O)cc2)c2ccccc2c1=O	-6.2	5.3	-137.6	1.0	-1.0
COc1ccc(C(=O)c2ccc(OC)c3cccc(O)c23)cc1OC	-6.4	5.9	-7.0	-10.6	10.6
Cc1cc(F)c(F)c(C(=O)N2CCOCC2)c1	6.5	-5.0	37.1	-4.1	4.1
COc1ccc(NC2c3ncccc3C(=O)N2Cc2ccccc2)c(OC)c1 (centres undefined)	-2.1	5.2	90.1*	-15.7	15.7
